Source: PubChem BioAssay (EPA / NIEHS)
Inconclusive results are not listed. A structure can be active in one record and inactive in another. Activity calls are given as the source filed them. The calls were made as follows, unless noted: active = hit-call score of the fitted dose curve at least 0.9, where 1 is the maximum; inconclusive = response in the unintended direction; inactive = score below 0.9.

Tests used:
[1] = target: Estrogen receptor (Homo sapiens) (UniProt P03372); assay: ATG_ERa_TRANS: Attagene TRANS-FACTORIAL HepG2 Assay for human Estrogen Receptor alpha (ERa) (AID 2282970); conditions: HepG2 Attagene TRANS ERa GAL4 reporter, mRNA
Summary of the method: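 After 24 h of compound treatment, RNA from HepG2 cells bearing transfected GAL4-UAS reporter constructs is converted to cDNA, amplified and fluorescently labelled. Capillary electrophoresis resolves the ERa-linked reporter; DMSO serves as negative control.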

[2] = target: Steroid hormone receptor ERR1 (Homo sapiens) (UniProt P11474); assay: ATG_ERRa_TRANS: Attagene TRANS-FACTORIAL HepG2 Assay for human Estrogen-Related Receptor alpha (ERRa) (AID 2282971); conditions: HepG2 Attagene TRANS reporter, ERRa transactivation
Summary of the method: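 Transfected HepG2, 24 h dosing, ERRa-Gal4 chimera driving GAL4-UAS reporter. Readout: reporter mRNA via RT-PCR plus capillary electrophoresis (fluorescence). Positive direction vs DMSO control.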

[3] = target: X-box-binding protein 1 (Homo sapiens) (UniProt P17861); assay: ATG_Xbp1_CIS: Attagene CIS-FACTORIAL HepG2 Assay for human X-box Binding Protein 1 (XBP1) (AID 2282972; active = hit-call score of the fitted dose curve at least 0.9, where 1 is the maximum; inactive = score below 0.9); conditions: HepG2 XBP1 cis-element reporter, Attagene multiplex; actives raise or lower the signal
Summary of the method: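 HepG2, transient MRTU transfection (cis-promoter driven), 24 h compound exposure. Total RNA → oligo(dT) RT → PCR → 6-FAM labeling → HpaI cut → CE. Bidirectional fit vs DMSO.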

[4] = target: Oxysterols receptor LXR-alpha (Homo sapiens) (UniProt Q13133); assay: ATG_LXRa_TRANS: Attagene TRANS-FACTORIAL HepG2 Assay for human Liver X Receptor alpha (LXRa) (AID 2282980); conditions: HepG2 Attagene TRANS reporter, LXRa transactivation
Chain of Oxysterols receptor LXR-alpha (Homo sapiens) (Q13133 whole entry, looked up, the tested form may be a part): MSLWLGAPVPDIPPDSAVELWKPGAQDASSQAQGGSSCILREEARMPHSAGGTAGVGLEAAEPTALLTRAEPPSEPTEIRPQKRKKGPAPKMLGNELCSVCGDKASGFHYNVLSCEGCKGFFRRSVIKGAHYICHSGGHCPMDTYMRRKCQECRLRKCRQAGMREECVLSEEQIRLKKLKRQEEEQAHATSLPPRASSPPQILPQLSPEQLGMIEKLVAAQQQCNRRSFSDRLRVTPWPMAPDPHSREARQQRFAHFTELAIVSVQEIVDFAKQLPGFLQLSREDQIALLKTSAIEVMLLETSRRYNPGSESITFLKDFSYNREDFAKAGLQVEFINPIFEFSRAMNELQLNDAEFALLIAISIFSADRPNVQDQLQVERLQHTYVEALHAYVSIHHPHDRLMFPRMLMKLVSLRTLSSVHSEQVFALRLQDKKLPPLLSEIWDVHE
Summary of the method: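 Read-out: reporter transcript levels by RT-PCR plus capillary electrophoresis, fluorescence intensity. Transiently transfected HepG2, exogenous NR-GAL4 chimera, GAL4-UAS reporters; 24 h compound exposure. Activity = increase over DMSO negative control.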

[5] = ATG_M_06_TRANS: Attagene TRANS-FACTORIAL HepG2 Assay for M06 Transcription Factor (Internal Marker) (AID 2282983); conditions: HepG2 Attagene TRANS M06 internal marker reporter
Summary of the method: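 After a 24 h chemical treatment of transfected HepG2, RNA underwent DNase I treatment, reverse transcription and reporter-specific PCR; labelled, HpaI-digested products were sized by capillary electrophoresis. Signal increase relative to DMSO defined activity.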

[6] = ATG_M_32_TRANS: Attagene TRANS-FACTORIAL HepG2 Assay for M32 Transcription Factor (Internal Marker) (AID 2282984); conditions: HepG2 Attagene TRANS M32 internal marker reporter;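 also: transcript level of a background control reporter unit measured by RT-PCR and capillary electrophoresis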
Summary of the method: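 HepG2 cells transiently transfected with multiple GAL4-UAS reporter transcription units, dosed for 24 hours; reporter mRNA quantified by RT-PCR, 6-FAM primer extension, HpaI digestion and capillary electrophoresis. Gain-of-signal fitted versus DMSO baseline; internal background-control marker.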

[7] = target: Transcriptional activator Myb (Homo sapiens) (UniProt P10242); assay: ATG_Myb_CIS: Attagene CIS-FACTORIAL HepG2 Assay for human Myeloblastosis (Myb) Proto-Oncogene Transcription Factor (AID 2282986; active = hit-call score of the fitted dose curve at least 0.9, where 1 is the maximum; inactive = score below 0.9); conditions: HepG2 Attagene CIS-FACTORIAL Myb reporter transcription; actives raise or lower the signal
Chain of Transcriptional activator Myb (Homo sapiens) (P10242 whole entry, looked up): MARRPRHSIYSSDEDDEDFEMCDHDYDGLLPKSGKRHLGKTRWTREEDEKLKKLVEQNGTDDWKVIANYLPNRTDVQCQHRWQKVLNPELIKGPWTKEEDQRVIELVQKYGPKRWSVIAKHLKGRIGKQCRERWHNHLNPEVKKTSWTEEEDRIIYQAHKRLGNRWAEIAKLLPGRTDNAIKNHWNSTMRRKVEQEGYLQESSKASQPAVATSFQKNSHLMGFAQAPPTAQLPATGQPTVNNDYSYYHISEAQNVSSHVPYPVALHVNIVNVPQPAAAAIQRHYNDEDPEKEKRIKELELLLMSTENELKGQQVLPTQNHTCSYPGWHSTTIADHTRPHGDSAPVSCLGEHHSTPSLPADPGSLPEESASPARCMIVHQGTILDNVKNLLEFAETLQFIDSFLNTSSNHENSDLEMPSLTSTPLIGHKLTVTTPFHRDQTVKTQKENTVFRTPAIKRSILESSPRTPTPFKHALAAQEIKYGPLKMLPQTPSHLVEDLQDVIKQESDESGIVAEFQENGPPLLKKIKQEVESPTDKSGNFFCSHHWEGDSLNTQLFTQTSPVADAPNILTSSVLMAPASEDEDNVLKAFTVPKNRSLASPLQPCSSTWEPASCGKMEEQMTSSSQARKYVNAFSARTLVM
Summary of the method: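 Reporter mRNA is quantified by RT-PCR and capillary electrophoresis 24 h after dosing HepG2 cells transfected with cis-regulated reporter units, which track endogenous transcription factor activity. Gain and loss of signal are fitted versus DMSO baseline.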

[8] = target: Nuclear respiratory factor 1 (Homo sapiens) (UniProt Q16656); assay: ATG_NRF1_CIS: Attagene CIS-FACTORIAL HepG2 Assay for human Nuclear Respiratory Factor 1 (NRF1) Orphan Gene (AID 2282987; active = hit-call score of the fitted dose curve at least 0.9, where 1 is the maximum; inactive = score below 0.9); conditions: HepG2 NRF1 cis-element reporter, Attagene multiplex; actives raise or lower the signal
Chain of Nuclear respiratory factor 1 (Homo sapiens) (Q16656 whole entry, looked up): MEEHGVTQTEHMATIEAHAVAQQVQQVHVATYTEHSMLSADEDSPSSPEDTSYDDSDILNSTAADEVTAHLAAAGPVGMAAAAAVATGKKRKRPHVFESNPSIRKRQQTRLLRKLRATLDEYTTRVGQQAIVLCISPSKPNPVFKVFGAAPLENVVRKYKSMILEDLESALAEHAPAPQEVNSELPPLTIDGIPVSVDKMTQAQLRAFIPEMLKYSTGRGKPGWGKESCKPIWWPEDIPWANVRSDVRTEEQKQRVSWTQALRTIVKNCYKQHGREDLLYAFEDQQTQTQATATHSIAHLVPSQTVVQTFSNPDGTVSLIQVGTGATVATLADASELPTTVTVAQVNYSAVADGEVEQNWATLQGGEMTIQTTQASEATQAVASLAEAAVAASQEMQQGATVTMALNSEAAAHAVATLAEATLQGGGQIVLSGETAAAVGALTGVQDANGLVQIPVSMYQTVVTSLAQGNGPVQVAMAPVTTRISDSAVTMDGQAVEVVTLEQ
Summary of the method: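 Endogenous NRF1-driven reporter transcription in transfected HepG2 cells after 24 h treatment. Readout: RT-PCR products, 6-FAM labelled and resolved by capillary electrophoresis; changes fitted both directions relative to DMSO.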

[9] = ATG_NFI_CIS: Attagene CIS-FACTORIAL HepG2 Assay for human Nuclear Factor I (NFI) (AID 2282989; active = hit-call score of the fitted dose curve at least 0.9, where 1 is the maximum; inactive = score below 0.9); conditions: HepG2 cis-regulatory reporter, NFI response element transcription; actives raise or lower the signal
Summary of the method: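 HepG2, transient MRTU, 24 h exposure; RNA→cDNA→PCR→FAM label→HpaI→CE fluorescence. Bidirectional fit, DMSO = baseline.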

[10] = target: Myc proto-oncogene protein (Homo sapiens) (UniProt P01106); assay: ATG_Myc_CIS: Attagene CIS-FACTORIAL HepG2 Assay for human Myelocytomatosis (Myc) Proto-Oncogene Transcription Factor (AID 2282990; active = hit-call score of the fitted dose curve at least 0.9, where 1 is the maximum; inactive = score below 0.9); conditions: HepG2, Attagene cis-reporter transcription factor activity; actives raise or lower the signal
Chain of Myc proto-oncogene protein (Homo sapiens) (P01106 whole entry, looked up): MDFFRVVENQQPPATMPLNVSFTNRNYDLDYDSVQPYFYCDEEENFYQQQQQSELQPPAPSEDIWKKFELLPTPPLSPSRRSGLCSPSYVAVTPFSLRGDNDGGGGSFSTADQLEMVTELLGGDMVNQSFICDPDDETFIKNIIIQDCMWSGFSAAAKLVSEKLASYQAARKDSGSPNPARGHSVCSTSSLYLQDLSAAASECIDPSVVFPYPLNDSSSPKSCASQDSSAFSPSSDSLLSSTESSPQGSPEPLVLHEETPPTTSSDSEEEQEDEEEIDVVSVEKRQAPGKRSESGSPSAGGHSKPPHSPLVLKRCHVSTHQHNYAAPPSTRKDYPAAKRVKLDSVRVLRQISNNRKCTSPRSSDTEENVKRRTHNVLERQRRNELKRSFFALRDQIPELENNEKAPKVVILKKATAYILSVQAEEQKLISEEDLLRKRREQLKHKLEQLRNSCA
Summary of the method: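 Multiplexed cis-reporter transcription in HepG2 cells after 24 h chemical treatment. Reporter mRNA measured by RT-PCR and capillary electrophoresis fluorescence; activity fitted bidirectionally against DMSO control.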

[11] = ATG_GAL4_TRANS: Attagene TRANS-FACTORIAL HepG2 Assay for GAL4 (Internal Marker) (AID 2282976); conditions: HepG2 Attagene TRANS GAL4 internal marker reporter
Summary of the method: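 RT-PCR/capillary electrophoresis readout of reporter mRNA. HepG2, transient MRTU transfection (GAL4-UAS reporters), 24 h compound exposure. Background-control endpoint, positive direction vs DMSO baseline.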

[12] = target: Glucocorticoid receptor (Homo sapiens) (UniProt P04150); assay: ATG_GR_TRANS: Attagene TRANS-FACTORIAL HepG2 Assay for human Glucocorticoid Receptor (GR) (AID 2282978); conditions: HepG2 Attagene TRANS GR reporter, mRNA transcription;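 also: activators score as hits since higher reporter transcript over DMSO is fitted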
Chain of Glucocorticoid receptor (Homo sapiens) (P04150 whole entry, looked up, the tested form may be a part): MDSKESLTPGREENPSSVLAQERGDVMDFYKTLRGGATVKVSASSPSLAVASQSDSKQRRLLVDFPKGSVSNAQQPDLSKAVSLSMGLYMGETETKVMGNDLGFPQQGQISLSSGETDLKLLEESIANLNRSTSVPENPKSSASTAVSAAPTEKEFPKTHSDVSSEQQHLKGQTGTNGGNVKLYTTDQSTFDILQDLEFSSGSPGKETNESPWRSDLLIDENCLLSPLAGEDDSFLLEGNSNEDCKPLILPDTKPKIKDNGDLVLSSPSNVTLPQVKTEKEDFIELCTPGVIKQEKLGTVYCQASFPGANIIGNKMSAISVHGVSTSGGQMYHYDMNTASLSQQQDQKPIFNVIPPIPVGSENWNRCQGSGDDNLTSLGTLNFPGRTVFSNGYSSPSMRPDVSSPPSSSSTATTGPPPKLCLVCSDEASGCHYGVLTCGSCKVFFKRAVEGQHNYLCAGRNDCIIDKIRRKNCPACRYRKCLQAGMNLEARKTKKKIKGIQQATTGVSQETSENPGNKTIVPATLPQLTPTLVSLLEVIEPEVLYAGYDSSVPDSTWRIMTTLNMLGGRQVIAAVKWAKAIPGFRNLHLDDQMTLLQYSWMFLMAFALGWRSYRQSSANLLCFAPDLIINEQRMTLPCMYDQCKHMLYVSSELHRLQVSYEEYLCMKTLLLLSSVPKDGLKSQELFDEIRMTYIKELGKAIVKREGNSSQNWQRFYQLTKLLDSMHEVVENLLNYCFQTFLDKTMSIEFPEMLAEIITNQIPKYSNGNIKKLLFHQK
Summary of the method: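 Readout is reporter transcript from a chimeric GR-Gal4 acting on GAL4-UAS in transfected human HepG2 liver cells after 24 h exposure, quantified by RT-PCR and capillary electrophoresis. Activation fitted upward against DMSO.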

[13] = target: Oxysterols receptor LXR-beta (Homo sapiens) (UniProt P55055); assay: ATG_LXRb_TRANS: Attagene TRANS-FACTORIAL HepG2 Assay for human Liver X Receptor beta (LXRb) (AID 2282981); conditions: HepG2 Attagene TRANS GAL4-LXRb reporter, mRNA
Chain of Oxysterols receptor LXR-beta (Homo sapiens) (P55055 whole entry, looked up, the tested form may be a part): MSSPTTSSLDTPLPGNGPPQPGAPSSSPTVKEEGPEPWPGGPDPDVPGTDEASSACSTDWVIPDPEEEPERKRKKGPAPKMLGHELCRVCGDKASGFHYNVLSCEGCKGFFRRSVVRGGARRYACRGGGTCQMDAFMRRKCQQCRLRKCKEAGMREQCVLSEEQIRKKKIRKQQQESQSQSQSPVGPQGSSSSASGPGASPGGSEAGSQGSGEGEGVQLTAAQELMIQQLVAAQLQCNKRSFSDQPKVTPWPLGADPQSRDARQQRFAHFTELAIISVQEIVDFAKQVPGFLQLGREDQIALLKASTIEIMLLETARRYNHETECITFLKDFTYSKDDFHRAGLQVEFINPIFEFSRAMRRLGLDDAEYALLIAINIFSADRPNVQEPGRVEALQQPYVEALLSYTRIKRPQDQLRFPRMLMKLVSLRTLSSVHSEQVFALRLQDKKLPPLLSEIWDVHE
Summary of the method: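 HepG2 cells transiently transfected with multiple reporter transcription units carrying chimeric NR-Gal4 proteins acting on GAL4-UAS reporters; compound exposure 24 h. Reporter mRNA quantified by RT-PCR, 6-FAM labelling, HpaI digestion and capillary electrophoresis; gain of signal versus DMSO.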

[14] = target: Hepatocyte nuclear factor 4-alpha (Homo sapiens) (UniProt P41235); assay: ATG_HNF4a_TRANS: Attagene TRANS-FACTORIAL HepG2 Assay for human Hepatocyte Nuclear Factor 4 alpha (HNF4a) (AID 2282982); conditions: HepG2 HNF4a transactivation reporter, mRNA readout
Chain of Hepatocyte nuclear factor 4-alpha (Homo sapiens) (P41235 whole entry, looked up, the tested form may be a part): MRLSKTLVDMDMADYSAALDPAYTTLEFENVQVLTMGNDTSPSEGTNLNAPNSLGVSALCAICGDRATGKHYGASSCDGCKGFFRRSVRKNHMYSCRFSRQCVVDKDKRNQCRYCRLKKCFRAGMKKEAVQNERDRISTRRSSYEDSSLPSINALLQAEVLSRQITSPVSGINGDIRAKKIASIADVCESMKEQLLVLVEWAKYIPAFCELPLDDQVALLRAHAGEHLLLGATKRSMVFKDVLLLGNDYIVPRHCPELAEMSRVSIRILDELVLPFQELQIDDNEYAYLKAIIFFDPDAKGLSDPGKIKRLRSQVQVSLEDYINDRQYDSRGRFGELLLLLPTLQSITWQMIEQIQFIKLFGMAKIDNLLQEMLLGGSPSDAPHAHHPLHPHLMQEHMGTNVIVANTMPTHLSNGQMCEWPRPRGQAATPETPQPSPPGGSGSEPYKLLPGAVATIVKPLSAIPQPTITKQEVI
Summary of the method: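 HepG2 cells transiently transfected with multiplexed GAL4-UAS reporter units responsive to chimeric NR-GAL4 proteins; compound exposure 24 h. Reporter mRNA quantified by RT-PCR, 6-FAM labelling, HpaI digestion and capillary electrophoresis; gain of signal versus DMSO baseline.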

[15] = ATG_M_19_TRANS: Attagene TRANS-FACTORIAL HepG2 Assay for M19 Transcription Factor (Internal Marker) (AID 2282974); conditions: HepG2 Attagene TRANS-FACTORIAL M19 internal marker reporter
Summary of the method: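 Background-control readout: after 24 h chemical exposure of transfected HepG2 carrying GAL4-driven reporter units, RNA was reverse-transcribed, amplified, fluorescently labeled and sized by capillary electrophoresis; gain-of-signal fit against DMSO.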

[16] = target: Bile acid receptor (Homo sapiens) (UniProt Q96RI1); assay: ATG_FXR_TRANS: Attagene TRANS-FACTORIAL HepG2 Assay for Farnesoid X Receptor (FXR) (AID 2282979); conditions: HepG2 Attagene TRANS FXR-GAL4 reporter transcription;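 also: hits raise reporter mRNA above DMSO so AC50 marks FXR activation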
Chain of Bile acid receptor (Homo sapiens) (Q96RI1 whole entry, looked up, the tested form may be a part): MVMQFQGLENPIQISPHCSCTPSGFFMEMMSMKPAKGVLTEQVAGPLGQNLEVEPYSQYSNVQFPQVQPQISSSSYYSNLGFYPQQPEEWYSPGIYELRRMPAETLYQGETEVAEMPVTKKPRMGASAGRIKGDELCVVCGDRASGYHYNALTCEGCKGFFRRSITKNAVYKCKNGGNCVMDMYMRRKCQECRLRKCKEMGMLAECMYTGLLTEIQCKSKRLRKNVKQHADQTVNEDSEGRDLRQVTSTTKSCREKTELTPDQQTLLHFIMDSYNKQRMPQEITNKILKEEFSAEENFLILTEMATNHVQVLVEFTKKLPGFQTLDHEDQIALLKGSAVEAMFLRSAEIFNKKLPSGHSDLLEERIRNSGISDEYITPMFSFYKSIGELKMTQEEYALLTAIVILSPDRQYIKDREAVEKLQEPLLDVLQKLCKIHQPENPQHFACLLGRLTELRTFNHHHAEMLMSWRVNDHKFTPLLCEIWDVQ
Summary of the method: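 Read-out: fluorescent reporter transcripts quantified by capillary electrophoresis after RT-PCR of total RNA. Source cells were HepG2 transiently carrying chimeric NR-GAL4 plus GAL4-UAS reporter units, dosed 24 h. Activity fitted upward relative to DMSO baseline.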

[17] = target: Nuclear receptor subfamily 4 group A member 2 (Homo sapiens) (UniProt P43354); assay: ATG_NURR1_TRANS: Attagene TRANS-FACTORIAL HepG2 Assay for human Nuclear Receptor Related Protein 1 (NURR1) (AID 2282985); conditions: HepG2 Attagene TRANS reporter, mRNA readout
Chain of Nuclear receptor subfamily 4 group A member 2 (Homo sapiens) (P43354 whole entry, looked up, the tested form may be a part): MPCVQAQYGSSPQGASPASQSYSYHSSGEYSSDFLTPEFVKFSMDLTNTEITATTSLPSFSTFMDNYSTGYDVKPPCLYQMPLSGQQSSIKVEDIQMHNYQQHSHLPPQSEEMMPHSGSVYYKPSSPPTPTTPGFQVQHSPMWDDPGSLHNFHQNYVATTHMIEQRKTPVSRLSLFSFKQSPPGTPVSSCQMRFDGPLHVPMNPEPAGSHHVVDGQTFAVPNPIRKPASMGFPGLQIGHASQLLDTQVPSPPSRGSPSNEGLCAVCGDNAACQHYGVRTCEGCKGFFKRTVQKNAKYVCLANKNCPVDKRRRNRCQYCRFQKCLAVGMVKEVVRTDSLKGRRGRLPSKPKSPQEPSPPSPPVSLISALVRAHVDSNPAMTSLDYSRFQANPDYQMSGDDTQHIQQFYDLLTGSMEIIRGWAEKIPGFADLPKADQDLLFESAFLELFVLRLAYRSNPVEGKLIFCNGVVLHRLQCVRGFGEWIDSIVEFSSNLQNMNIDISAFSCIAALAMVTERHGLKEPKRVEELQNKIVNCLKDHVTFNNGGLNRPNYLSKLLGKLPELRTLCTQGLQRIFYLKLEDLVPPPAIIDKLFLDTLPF
Summary of the method: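 HepG2 cells transiently transfected with GAL4-UAS reporter units and chimeric NR-Gal4 constructs; chemical exposure 24 h. Reporter mRNA quantified by RT-PCR, fluorescent labelling and capillary electrophoresis; gain of signal fitted relative to DMSO baseline.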

[18] = target: Estrogen-related receptor gamma (Homo sapiens) (UniProt P62508); assay: ATG_ERRg_TRANS: Attagene TRANS-FACTORIAL HepG2 Assay for human Estrogen-Related Receptor gamma (ERRg) (AID 2282977); conditions: HepG2 Attagene TRANS reporter, ERRg transactivation;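 also: hits increase reporter signal over DMSO so potencies reflect activators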
Summary of the method: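 HepG2 cells transiently transfected with multiplexed GAL4-UAS reporter units and chimeric NR-Gal4 constructs were exposed to test chemicals for 24 h. Reporter mRNA was measured by RT-PCR, 6-FAM primer extension, HpaI digestion and capillary electrophoresis; gain-of-signal versus DMSO.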

[19] = target: Androgen receptor (Homo sapiens) (UniProt P10275); assay: ATG_AR_TRANS: Attagene TRANS-FACTORIAL HepG2 Assay for human Androgen Receptor (AR) (AID 2282973); conditions: HepG2 Attagene TRANS-FACTORIAL AR reporter transcription
Summary of the method: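 Readout is reporter transcript abundance, quantified by fluorescent RT-PCR products separated on capillary electrophoresis. Human HepG2 liver cells carried transiently transfected NR-Gal4 chimera plus GAL4-UAS reporter constructs and were dosed for 24 h; activity scored upward versus DMSO.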

Measured: AC50

CCOP(=O)(OCC)SCCSCC
inactive: [1] | [2] | [3] | [4] | [5] | [6] | [7] | [8] | [9] | [10]

O=C(Cc1ccccc1)OCCc1ccccc1
inactive: [1] | [3] | [11] | [12] | [13] | [14] | [5] | [6] | [9] | [10]

O=S(=O)(C(Cl)(Cl)Cl)C(Cl)(Cl)Cl
active: [3] 15.4 µM | [9] 17.9 µM
not listed: [2] | [10] | [12] | [13] | [14] | [18] | [19]
inactive: all other assays above

Cc1cc(C(F)(C(F)(F)F)C(F)(F)F)ccc1NC(=O)c1cccc(I)c1C(=O)NC(C)(C)CS(C)(=O)=O
inactive: [1] | [3] | [15] | [18] | [12] | [16] | [9] | [10]

O=C(NC(=O)c1c(F)cccc1F)Nc1cc(Cl)c(Oc2ncc(C(F)(F)F)cc2Cl)c(Cl)c1
inactive: [1] | [3] | [19] | [15] | [16] | [17] | [7] | [8] | [9] | [10]

CCCCOC(C)=O
inactive: [1] | [3] | [15] | [11] | [16] | [13] | [14] | [5] | [6] | [7] | [9] | [10]
active: [7] 100 µM

CCCCC(CC)C(=O)Cl (stereo unspecified)
inactive: [1] | [3] | [15] | [16] | [14] | [8] | [9]

CN(CCCC(O)c1cccnc1)N=O (stereo unspecified)
not listed: [2] | [4] | [5] | [11] | [12] | [13] | [18]
inactive: all other assays above

C=C(C)C(=O)OCC(CC)CCCC (stereo unspecified)
inactive: [1] | [3] | [11] | [18] | [14] | [5] | [7] | [8] | [9] | [10]

CCCCCCCCCCCCBr
not listed: [2] | [4] | [6] | [15] | [16] | [17] | [18] | [19]
inactive: all other assays above

O=C(O)c1cc(I)cc(I)c1I
inactive: [1] | [3] | [15] | [11] | [12] | [4] | [6] | [7] | [8] | [9]

CCN(N=O)C(N)=O
not listed: [2] | [5] | [13] | [17] | [18] | [19]
inactive: all other assays above
